Results reported in PubChem BioAssay AID485313 (National Center for Advancing Translational Sciences (NCATS), 2010).
Among all 320,000 compounds or so, about 7,600 (2.4%) were called active. Not shown: some 3% with an inconclusive outcome. What follows is part of a selection rich in actives, with near analogues and random picks from the rest. Values without a mark were called inactive. Calls come from the whole dose curve; as a rule, active = well fitted activation curve with a large enough effect; inconclusive = small, poorly fitted or top-dose-only effect; inactive = no such curve, though single readings can be large or run the other way.

test: qHTS Assay for NPC1 Promoter Activators; settings: Huh7 NPC1 promoter luciferase reporter, 24 h; series mostly up to 9.22 µM; activation: at the top concentration; note: nearly all actives have a fitted effect of over 60% in size; for activation: % of control where 0% means no effect
Source text: NIH Chemical Genomics Center [NCGC] NIH Molecular Libraries Probe Production centers Network [MLPCN] MLPCN Grant: MH089375-01A1 Assay Submitter (PI): Yiannis A. Ioannou NCGC Assay Overview: Niemann Pick Type C (NPC) is a rare neurodegenerative lipidosis that is characterized by lipid storage in the endosomal/lysosomal system. Treatment modalities for this devastating disease are currently non-existent due to the severe obstacles associated with accessing the central nervous system with proteins or genes. The majority of mutations causing NPC disease are missense mutations that are distributed throughout the length of the NPC1 protein, with the most prevalent being the I1061T allele. Although NPC1 mutant proteins may be functional, they are typically trapped in the ER due to misfolding. […] We have developed and optimized a cell based luciferase reporter assay in 1536 well format for the identification of up-regulators of the mutant NPC1 promoter.
The NPC1 promoter is cloned in front of the luciferase reporter gene, therefore NPC promoter activation results in luciferase expression. Frozen stock of the NPC1 promoter transfected Huh7 cells were obtained from the laboratory of Dr. Yiannis Ioannou (The Mount Sinai School of Medicine, New York, NY). Cells were propagated and maintained at NCGC in medium containing RPMI-1640 supplemented with 10% FBS, 2mM L-glutamine, and 50ug/ml penicillin/streptomycin. Cells were harvested in and plated for assays in OP-MEM I reduced-serum medium supplemented with 10% FBS. The Amplite luciferase reporter gene assay kit was purchased from ABD Bioquest and prepared/stored according to manufacturers recommendations. qHTS Assay Setup: 1.#Dispensed 5ul of Huh7 cells stably expressing NPC1-luciferase at a density of 1500 cells per well 1536-well plates. 2.#Incubate cells at 37C, 5% CO2, and 95% humidity for 2 hours. 3.#Transferred 23nl per well of compound in DMSO solution. 4.#Incubated at 37C, 5% CO2, and 95% humidity for 24 hours. 5.#Dispensed 3ul per well of Amplite reagent(ABD Bioquest) per well. 6.#Incubate at ambient for 10 minutes. 7.#Read using the luminescence protocol on the ViewLux plate reader (Perkin Elmer).
Potency is the fitted concentration of half-maximal effect.

Compound | activation [%] | Potency
O=C(CSc1ncnc2sccc12)N1CCN(C(=O)c2cccs2)CC1 | 0.722 | 
COc1ccccc1Nc1nnc(SC(C)C(=O)NC2CC2)s1 (configuration not stated) | -1.22 | 
COc1ccc(NC(=O)CN(C)C(=O)c2cc(C3CC3)nn2-c2ccccc2)cc1 | -2.75 | 
O=C(Cc1cccs1)Nc1nnc(C2CC2)s1 | -1.03 | 
c1ccc(-n2ncc3c(N4CCCC4)ncnc32)cc1 |  | 2.51 µM (active)
O=C(Nc1nc2ccccc2s1)c1ccc2c(c1)OCO2 |  | 0.562 µM (active)
COc1ccc(/C=N/OCc2ccccc2C#N)c(OC)c1 |  | 3.98 µM (active)
COc1c(Cl)cc(C(=O)Nc2ccc(Cl)cn2)cc1Cl | 25.4 | 
CCN(CC)CCCNC(=O)COc1ccc2oc3c(c2c1)CCCC3 | -11.7 | 
Nc1c(C(=O)Nc2ccc3c(c2)OCCO3)nnn1Cc1ccccc1 |  | 3.16 µM (active)
CN1CCN(c2ccc(NC(=O)c3ccc4c(c3)OCCO4)cc2Cl)CC1 |  | 3.55 µM (active)
COc1cc(C(=O)N2C(=O)c3cccc(N)c3C2=O)cc(OC)c1OC | -0.143 | 
CCOC(=O)c1ccccc1NC(=O)COC(=O)C(Cc1c[nH]c2ccccc12)NC(C)=O (configuration not stated) | -2.85 | 
CCN(CC(=O)NCc1ccc(Cl)cc1)C(=O)c1c(C)noc1C | -2.27 | 
O=c1c2cc(-c3ccccc3)sc2nc2n1N=C(c1cccs1)CS2 |  | 3.16 µM (active)
O=C(CSc1nnc(Nc2ccccc2)s1)Nc1cccnc1Cl | -1.39 | 
Cc1ccc(C(=O)NNC2=Nc3cc([N+](=O)[O-])ccc3OC2)cc1 | 0.883 | 
Cc1ccc(Nc2ncnc3c2cnn3C)c(C)c1 | -1.96 | 
Cc1[nH]n(C)c(=O)c1C(=O)c1c(-c2c(Cl)cccc2Cl)noc1C | 10.9 | 
N#CC1(NC(=O)COC(=O)CSc2ccc(F)cc2)CCCCC1 | -1.38 | 
CC(C)CNS(=O)(=O)c1ccc(C(=O)Nc2ccc3c(c2)OCO3)cc1 | -9.44 | 
Cc1ccc(S(=O)(=O)N2CCCCC2)cc1NC(=O)c1cccnc1 | -2.18 | 
CCc1cccc(NC(=O)COC(=O)c2cc(=O)c3ccccc3o2)c1 | -1.37 | 
O=C(CSc1nnc(-c2ccco2)n1-c1ccccc1)NCCc1ccccc1 | -1.73 | 
COc1ccc2c(c1OC)C(=O)N(c1ncn[nH]1)C2 | 2.43 | 
COc1ccc(NS(=O)(=O)c2ccc3oc(SCC(N)=O)nc3c2)cc1 | -1.37 | 

Compound | activation [%] | Potency
CCOCc1c(C(=O)N2CCN(Cc3ccc(Br)s3)CC2)oc2ccccc12 | -2.8 | 
O=C(O)/C=C/c1ccc2c(c1)OCCO2 | -0.0021 | 
CCCCn1c(N)c(N(CCC(C)C)C(=O)COC(=O)c2cccnc2OCC)c(=O)[nH]c1=O | -3.86 | 
O=C(CSC(=S)N1CCOCC1)c1ccccc1 |  | 0.501 µM (active)
CN1CCN(S(=O)(=O)c2ccc(N3CCN(c4ccccc4O)CC3)c([N+](=O)[O-])c2)CC1 | 6.04 | 
COc1ccc(C(=O)NNC(=O)c2cnccn2)cc1[N+](=O)[O-] | 0.689 | 
CSc1ncccc1C(=O)Nc1ccc2c(c1)OCO2 | -0.125 | 
Cc1nc(N2CCCCC2)sc1C=O | 0.38 | 
COc1cccc(NC(=O)CN(C)C(=O)/C=C/c2cn(-c3ccccc3)nc2-c2cccs2)c1 | -2.2 | 
COC(=O)c1ccc(-c2c(-c3ccccc3)ncc3cc(OC)c(OC)cc23)cc1 | 3.56 | 
Cc1cccc(-c2oc3ccc(-c4ccc5c(c4)OCO5)cc3c2C#Cc2cncn2C)c1 | 16.6 | 
COc1ccccc1CNC(=O)COC(=O)CNS(=O)(=O)c1ccc(NC(C)=O)cc1 | -1.15 | 
CC(=O)Nc1cccc(Nc2nc(-c3cccs3)nc3ccccc23)c1 | 0.667 | 
O=C(Cn1nnc(-c2ccccc2)n1)NC(=O)NC1CCCC1 | -1.17 | 
CSCC[C@H](NC(=O)NC1CCCC1)C(=O)O | -1.29 | 
CC(=O)Nc1ccc(SC[C@H](Cc2ccccc2)N2CC[C@@H](C)CCC2=O)cc1 | -0.0057 | 
Cc1ccc(C(=O)CN2C(=O)NC3(CCOc4ccccc43)C2=O)s1 (configuration not stated) | 1.36 | 
CCN(CC)S(=O)(=O)c1ccc(C)c(NC(=O)COc2ccc(Br)cc2Cl)c1 | -4.98 | 
Cc1ccc(S(=O)(=O)N2CCCCC2)cc1NC(=O)[C@@H]1CCCN1C(=O)c1cccs1 | 0.681 | 
COc1ccc(N2C(=O)c3ccccc3NC2c2ccc(OC)c(CN3CCOCC3)c2)cc1 (configuration not stated) |  | 2.82 µM (active)
C=CCN1C(=O)C(Cc2cccc(Cl)c2)S/C1=N/N=C/c1ccco1 (configuration not stated) | -2.22 | 
O=C(NCCC1=CCCCC1)c1ccc(-n2cncn2)cc1 |  | 3.55 µM (active)
CN(CC(=O)Nc1cccc(F)c1)C(=O)CC1CCCC1 | -1.92 | 
O=C1C=C(c2cc(C(F)(F)F)cc(C(F)(F)F)c2)C[C@@H](c2ccc3c(c2)OCO3)C1 | -0.428 | 
O=C(c1ccc2nc(N3CCOCC3)sc2c1)N1CCN(c2ccc(Cl)cc2)CC1 | 2.53 | 
CC1CN(C(=S)SCC(=O)c2ccccc2)CC(C)O1 (configuration not stated) | 0.428 | 
